# In the supplement of paper PMC3334620:
# The full ranking holds about 33,000 sequences; the median of “E-score (-0.5 to 0.5)” is about -0.016, and the highest 2% start at about 0.3. The list comes from a sample in which the highest values are over-represented; it also holds similar and randomly drawn sequences.
# Molecular target: T1, Yer184c (UniProt P39961)
# T1 sequence: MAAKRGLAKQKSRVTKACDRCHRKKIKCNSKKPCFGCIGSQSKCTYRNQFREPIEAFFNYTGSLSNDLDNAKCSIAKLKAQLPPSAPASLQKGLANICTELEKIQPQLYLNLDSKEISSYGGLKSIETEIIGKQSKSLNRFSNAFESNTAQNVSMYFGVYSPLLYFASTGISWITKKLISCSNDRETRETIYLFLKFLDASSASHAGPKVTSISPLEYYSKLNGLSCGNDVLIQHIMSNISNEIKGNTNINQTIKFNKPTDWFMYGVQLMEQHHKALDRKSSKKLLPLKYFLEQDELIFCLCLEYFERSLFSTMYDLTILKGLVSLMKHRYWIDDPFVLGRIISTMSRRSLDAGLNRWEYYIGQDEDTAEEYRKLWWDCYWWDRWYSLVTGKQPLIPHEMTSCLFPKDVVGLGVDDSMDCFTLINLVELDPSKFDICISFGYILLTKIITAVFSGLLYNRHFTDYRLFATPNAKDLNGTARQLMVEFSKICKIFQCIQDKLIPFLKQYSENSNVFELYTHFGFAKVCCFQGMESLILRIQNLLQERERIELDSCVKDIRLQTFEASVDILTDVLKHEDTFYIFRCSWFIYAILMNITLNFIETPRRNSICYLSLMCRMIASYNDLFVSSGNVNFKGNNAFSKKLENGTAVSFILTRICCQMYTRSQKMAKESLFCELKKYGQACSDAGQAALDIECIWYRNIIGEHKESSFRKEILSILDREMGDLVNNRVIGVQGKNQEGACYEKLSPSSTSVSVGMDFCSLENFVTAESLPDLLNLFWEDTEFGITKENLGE
# Experiment: PBM E-score (8-mer binding enrichment) (E-score (-0.5 to 0.5)); higher = stronger / more preferred TF binding
# Details: protein concentration: 100 nM; construct: GST-full length
# Protocol: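 Universal 'all 10-mer' protein binding microarrays (Agilent AMADID 015681) probed with GST-tagged S. cerevisiae TFs (full-length or DBD) made by in vitro transcription/translation (PURExpress), about 100-200 nM. Bound TF was detected with fluorescent anti-GST. Each ungapped 8-mer (which stands for itself and its reverse complement) is scored by the PBM enrichment score (E-score), a modified Wilcoxon-Mann-Whitney statistic from -0.5 to +0.5, computed with the Universal PBM Analysis Suite. Scale: above 0.35 generally sequence-specific binding.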
row,Sequence,PBM E-score
1,TACGGGAA,0.142
2,ACGTTAGT,-0.0893
3,AGCTAGAT,-0.104
4,ACGGGATC,0.0948
5,GCTAGCGA,-0.147
6,ATCCGGAG,0.398
7,CTTTAAAC,-0.052
8,CGGGGAAA,0.15
9,TAATATAA,0.339
10,CACCGAGA,-0.212
11,ATGGCCCC,-0.162
12,CAAGAGGA,-0.0179
13,AGCCCGGA,0.314
14,ATGAAGCA,-0.0497
15,AGTTCCCG,0.223
16,AGGCTAAA,-0.0661
17,ATTCCTGG,-0.138
18,ATATTTCG,0.318
19,AGTGCCGC,0.123
20,ATAGAACA,-0.0179
21,AGGAACGA,-0.141
22,CAGCGTCC,-0.0361
23,ACCTCTAA,0.0296
24,CGGACGAC,0.23
25,TAGAAATA,0.126

row,Sequence,PBM E-score
1,GATCCGCA,0.0531
2,ACATTAAG,0.132
3,TCCGCGAA,0.234
4,CCGCGCGG,0.386
5,ATCCGATA,0.266
6,AGTCGTGG,-0.191
7,ACGGATTC,0.197
8,CTAGCAGC,-0.0845
9,AGCCGATA,0.142
10,CCTTGCTC,-0.141
11,AAATACCT,-0.105
12,AGGATCAA,0.14
13,CAACTACC,-0.0226
14,ATTTTCGG,0.377
15,CTTGTCTC,0.0611
16,CGGAAATC,0.315
17,ACGCGGCC,-0.0466
18,AACCGGGT,0.202
19,AATGTTAT,0.184
20,TGCCGAAA,0.371
21,CGAAATAA,0.255
22,AGTCCGGG,0.212
23,AAATTCCA,0.216
24,AGACCGAT,0.0681
25,ATTTAGTC,0.133

row,Sequence,PBM E-score
1,ATTTATCC,0.314
2,AATATCCC,-0.0444
3,GTCCGTTA,0.207
4,ATGGGCAC,-0.072
5,CGCCCCTC,-0.199
6,ATATCCGC,0.178
7,CGTCCGGA,0.323
8,CACCATCC,-0.292
9,AGAGGTTA,-0.0189
10,ATACTCCG,0.321
11,CGGAGATA,0.406
12,AGATCGGA,0.34
13,GGCGGATA,0.0758
14,GGCGATTA,0.0843
15,AAACCCGA,0.215
16,ACGGATAG,0.139
17,ACTAGCGG,-0.0521
18,AGATTCCT,-0.215
19,CCAATCGC,-0.072
20,ATTAACCG,0.335
21,GGGATAAC,-0.0432
22,AATTCGGC,0.24
23,CCGGTTTC,0.244
24,GCCCGAAA,0.171
25,GGCTTAAC,-0.0348

row,Sequence,PBM E-score
1,CTAGAACC,-0.00303
2,TCGGACAA,0.378
3,CGGGATAG,0.102
4,CCGGTCTC,0.0994
5,TGATAAAA,0.178
6,AATAATAA,0.285
7,CTCCGGCA,0.359
8,ATCAATGA,0.2
9,GTCGGCTA,0.153
10,ACGCCGGC,0.423
11,CGGCGCCA,0.162
12,ACCCGCGA,-0.0511
13,ATCCACTC,-0.00405
14,CCGAAAAA,0.371
15,GACTAGTA,-0.12
16,CCGAATTC,0.334
17,ATGCCAAT,-0.0596
18,CGCCGGAG,0.222
19,AGTTTCCA,0.111
20,CTCGGCAG,0.31
21,CATTGTGA,-0.164
22,GAGTATGC,-0.00892
23,CACCGGAA,0.368
24,AATCTCCG,0.3
25,GGCGGCAC,0.0696

row,Sequence,PBM E-score
1,AATCCGGA,0.401
2,ACTCGCCG,0.131
3,CTGGGCGA,-0.206
4,GATATACA,0.128
5,CGATAGCA,-0.114
6,ATGGAGAC,-0.176
7,GGATATTA,0.132
8,ATTTCTCA,0.099
9,GCGAATAA,0.0477
10,AGGCTCAA,-0.157
11,ATCCGGGC,0.363
12,CCCTTGAA,-0.0291
13,CTTCCGAA,0.39
14,CTCTAAGC,0.0215
15,GTCCGAGA,0.333
16,CGGAGTAA,0.313
17,CCGCCGGA,0.316
18,ACAGCGGC,-0.0827
19,CGCCGAAC,0.345
20,GAAGTACA,0.0369
21,AAAATTTA,0.228
22,CCGGAAAG,0.312
23,AATTATCC,0.116
24,CAGCCATG,-0.329
25,ATTCCGGG,0.356

row,Sequence,PBM E-score
1,CCGGGGAA,0.267
2,CGGCTTCA,0.345
3,GCCGATAC,0.13
4,ATTTATAC,0.28
5,GGGACAAC,-0.0988
6,TACGTCTA,-0.127
7,TGGTAAAA,0.203
8,CACACTGC,-0.155
9,AAGCCGGT,0.258
10,ACTCCGTG,0.1
11,ACTTCGGG,0.0741
12,AGCGCCAA,-0.231
13,TCCGTTAA,0.305
14,CCGGCTGA,0.327
15,GACGGAAA,0.213
16,ACACAGGT,-0.289
17,AAGCACCA,-0.224
18,CGGGGATA,0.0634
19,CTCCCACA,-0.184
20,CCTCTTCG,-0.00118
21,GGTTCGGA,0.281
22,ATTTTAAA,0.331
23,AGCCATCG,-0.189
24,AATTCGGG,0.103
25,CTTCCCGA,0.148

row,Sequence,PBM E-score
1,ATTCGGTA,0.329
2,TAAGCACA,0.189
3,AGCCCGGC,0.309
4,CTCCAGTC,-0.195
5,CGGATAAG,0.217
6,AGATATCC,0.0863
7,ATATGGTG,-0.0255
8,GTCTCATA,-0.0146
9,ACACTGCT,-0.244
10,TGACTACA,-0.022
11,AATGCCTG,-0.123
12,TACCGGCA,0.251
13,TCGATTAA,0.148
14,ATGCTGGG,-0.0916
15,TAGCACGA,0.0455
16,GGGAAAAC,-0.00619
17,CCGTTCCA,0.0249
18,CCTACCAA,0.0704
19,ATCATTCA,0.195
20,CTACATAG,0.0225
21,GCTTCCGA,0.306
22,CTATAACA,-0.0394
23,AACCAAAA,0.0925
24,TCCGGCCA,0.218
25,CGGCTCAG,0.337

row,Sequence,PBM E-score
1,CATGCCCG,0.0955
2,ACTTCATA,-0.0295
3,TCCGTAAA,0.303
4,AACATGGC,-0.317
5,AGAGCCGC,0.0235
6,AAACCTGG,-0.147
7,GAAAACCA,-0.0101
8,CCTCCCCG,-0.0343
9,ATAAGGTC,-0.0447
10,GTCCGGTA,0.206
11,AATCCGGT,0.36
12,CATCCGGA,0.375
13,AACCGAGT,0.0155
14,AACGGGAA,0.25
15,GACAGAGC,-0.128
16,GTTAGCTA,-0.119
17,CGGTAAAG,0.314
18,CGATGCGA,-0.0338
19,ATATAACA,0.309
20,ACAAAACT,0.144
21,CAACGCCG,0.294
22,ATCCGGTC,0.214
23,CAGCTCCG,0.222
24,CTCTTATA,0.145
25,ACCGGATG,0.307

row,Sequence,PBM E-score
1,ATGCCAGA,0.0873
2,ATTTCCAG,0.0278
3,ACTTCGGA,0.337
4,CAACTTTC,0.0846
5,CCCGAATA,0.196
6,CAGCCGTA,0.142
7,AGCGCCGG,0.351
8,TGTCCAAA,0.143
9,AACCCGGC,0.329
10,CACCGGAC,0.268
11,AACCAAAC,-0.103
12,GATATATC,0.266
13,ATTGAATA,0.24
14,TACCCGGA,0.354
15,CCACCGGG,-0.00255
16,CCTTAAGG,-0.0623
17,CACCCGGA,0.237
18,ATTTATTC,0.329
19,ATCCGAAG,0.302
